Screening results deposited in PubChem BioAssay by National Center for Advancing Translational Sciences (NCATS).
Most compounds without a hit are left out; they make up all but 7.1% or so of the library.
PINK1 modulator – modulators of PINK1 expression; PINK1 immunofluorescence, high-content cytometry, 24 h; Potency, µM (series often up to 76.6 µM), inactives show at the top dose activation (PINK1 increase), hits mostly activators; hit rate 0.2% among 410,000; AID 624263; active = well fitted activation curve with a large enough effect; inconclusive = small, poorly fitted or top-dose-only effect; cell line not stated here; also: potency is read from the fitted curve at half-maximal effect; % of control where 0% means no effect; nearly all actives have a fitted effect of over 65% in size
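Fluorescence from anti-PINK1 antibody, together with nuclear and cell stains, was scanned on a laser-scanning cytometer. Before staining, stable-line cells were incubated 24 hours with compounds at 5 concentrations; primary antibody 12 h at 10 degrees C.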
ATXN2 expr inh – reduces ATXN2 reporter expression in HEK-293 cells. HEK-293 ATXN2-luciferase reporter, luminescence, 24 h. Potency, µM (titrated, usually from 57 µM), for the others: at the top dose activity change, negative = inhibition, hits mostly inhibitors. hit rate 0.72% among 360,000; also: potency is read from the fitted curve at half-maximal effect; % is scaled to controls: 0 for no effect and ±100 for the full control effect; nearly all actives have a fitted effect of over 55% in size
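ATXN2-luciferase reporter cells (luciferase flanked by upstream and downstream ATXN2 gene portions) were treated 24 h at 37 °C with compounds at up to 57 uM. SteadyGlo luminescence gave expression; GF-AFC fluorescence gave viability.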
IL1B secr inh – inflammasome signaling inhibition, IL-1 beta readout; THP-1 LPS/ATP IL-1B secretion, AlphaLISA, 16 h; active compounds read low; activity change, % at 57.5 µM; hit rate 4.7% among 360,000; AID 743279; in the data active = activity change below about -50%; inconclusive = mostly about -30% to -49%; also: % is scaled to controls: 0 for no effect and ±100 for the full control effect
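Secreted IL-1B measured by AlphaLISA bead assay after 16 h compound exposure of THP-1 cells; compounds (final up to 57.5 uM) added 1 h before LPS (250 ng/mL) and ATP (1.25 mM) stimulation; lower signal means less secretion.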
ATXN viability – reduces viability in counter-screen for ATXN expression inhibitors; S2 cells (HEK-293 line with an ATXN2-luciferase reporter) viability, CellTiter-Fluor protease fluorescence, 24 h; Potency, µM (series often up to 56.7 µM), most hits filed as cytotoxic; hit rate 0.49% among 400,000; also: potency is read from the fitted curve at half-maximal effect; nearly all actives have a fitted effect of over 40% in size
MCF10A rereplic – induces DNA re-replication in MCF 10a normal breast cells. AID 624296. Potency, µM (highest dose often 46.1 µM), without a hit: top-dose activity, positive = re-replication, actives largely listed as activators. hit rate 2.9% among 350,000. MCF 10A DNA re-replication, Hoechst nuclear intensity, 48 h; also: potency is read from the fitted curve at half-maximal effect; % of control where 0% means no effect; nearly all actives have a fitted effect of over 50% in size
SW480 rereplic – DNA re-replication induction in SW480 cells | SW480 DNA re-replication, Hoechst DNA content imaging, 48 h | Potency, µM (series often up to 46.1 µM), for inactives: at the top dose re-replication activation, hits mostly activators | hit rate 1.8% among 340,000 | AID 624297; also: potency is read from the fitted curve at half-maximal effect; % of control where 0% means no effect; nearly all actives have a fitted effect of over 55% in size
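First, 250 cells per well were seeded. Next, compound or vehicle (23 nL) was pinned in, plates sat 48 hr at 37 C. Finally Hoechst was added for 40 min before fluorescence scanning.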
* marks the source's active call; other numbers are inactive results; [ ] = remark or other dose. Unless noted, calls follow the shape of the dose curve; as a rule, active = well fitted curve in the direction sought with a large enough effect; inconclusive = small, poorly fitted or top-dose-only effect, or another doubt; inactive = no such curve, though single readings can be large; an effect the other way counts as inactive or inconclusive.

How did COc1ccc(-n2ccnc(NCCc3ccccc3)c2=O)cc1OC do in these assays?
PINK1 modulator: -1%; ATXN2 expr inh: -14%; ATXN viability: inconclusive

Results for CC(=O)Nc1cccc(-c2cnc(N)c(C(=O)c3cccnc3)n2)c1 ?
PINK1 modulator: -2%; ATXN2 expr inh: inconclusive; IL1B secr inh: -99*; ATXN viability: inconclusive; MCF10A rereplic: inconclusive; SW480 rereplic: 25%

How did O=C(Nc1ccc(Cl)cc1)Nc1nc(-c2ccccc2)cs1 do in these assays?
PINK1 modulator: 2%; ATXN2 expr inh: -17%; IL1B secr inh: -28; ATXN viability: inconclusive; MCF10A rereplic: 0.58µM*; SW480 rereplic: -8%

How did CCOc1ccc(Cn2c(CNS(=O)(=O)c3ccc(C(C)(C)C)cc3)nc3cccnc32)cc1 do in these assays?
PINK1 modulator: -1%

What do the screens show for `CCCCOc1ccc(C(=O)N2CCC(c3nc4ccccc4o3)CC2)cc1`?
PINK1 modulator: 0%

How did CCN(CC)CCN(C(=O)c1ccc2c(c1)CCCC2)c1nc2ccc(C)cc2s1 do in these assays?
PINK1 modulator: 28µM*; ATXN2 expr inh: -11%; IL1B secr inh: -16; ATXN viability: inactive; MCF10A rereplic: inconclusive; SW480 rereplic: 5%

What do the screens show for `Cc1nc2c(-c3ccccc3)c(C)[nH]n2c(=O)c1Cc1ccccc1`?
PINK1 modulator: 0%; ATXN2 expr inh: -17%; IL1B secr inh: 84; ATXN viability: inactive; MCF10A rereplic: inconclusive; SW480 rereplic: inconclusive

Results for CCc1ccc(CNC(=O)CCSCc2ccccc2F)cc1 ?
PINK1 modulator: 0%

What do the screens show for `O=[N+]([O-])c1ccc2[nH]cc(S(=O)(=O)N3CCN(c4cccc(Cl)c4)CC3)c2c1`?
PINK1 modulator: inconclusive; ATXN2 expr inh: inconclusive; IL1B secr inh: -96*; ATXN viability: inactive; MCF10A rereplic: 10%; SW480 rereplic: inconclusive

Results for O=C(/C=C/N1CCOCC1)c1ccc(-c2ccccc2)cc1 ?
PINK1 modulator: 3%[38.3 µM]; ATXN2 expr inh: -17%; IL1B secr inh: -1; ATXN viability: inactive; MCF10A rereplic: 9%; SW480 rereplic: 15µM*

What do the screens show for `CCC(=O)N1CCN(c2ccccc2NC(=O)c2ccc([N+](=O)[O-])o2)CC1`?
PINK1 modulator: 2%; ATXN2 expr inh: -32%; IL1B secr inh: -55*; ATXN viability: inactive; MCF10A rereplic: -2%; SW480 rereplic: inconclusive

Results for CC(C)Cn1c(=S)[nH]c2cc(C(=O)NCc3ccccc3F)ccc2c1=O ?
PINK1 modulator: 9%; ATXN2 expr inh: -5%; IL1B secr inh: 31; ATXN viability: inactive; MCF10A rereplic: 15µM*; SW480 rereplic: 11%

What do the screens show for `Cc1ccc(CCNC(=O)c2cnc3c(C)cccn3c2=O)cc1`?
PINK1 modulator: -1%; ATXN2 expr inh: 29%; ATXN viability: inactive

What do the screens show for `COc1ccc(CNc2ccc(Br)cc2)cc1`?
PINK1 modulator: 3%; ATXN2 expr inh: -3%; IL1B secr inh: -6; ATXN viability: inactive; MCF10A rereplic: 9%; SW480 rereplic: -17%

How did O=C(CN1C(=O)C(c2ccc(F)cc2)=NC12CCCCCC2)Nc1ccccc1Cl do in these assays?
PINK1 modulator: 2%

What do the screens show for `Cc1ccsc1C(=O)C1CCCN(Cc2cn(C)nc2-c2ccccc2)C1` (stereo unspecified)?
PINK1 modulator: -1%; ATXN2 expr inh: -22%; IL1B secr inh: -2; ATXN viability: inactive; MCF10A rereplic: 3%; SW480 rereplic: -3%

How did CCN(CC)CCNC(=O)c1ccc2c(=O)n3nc(Nc4ccccc4OC)sc3nc2c1 do in these assays?
PINK1 modulator: 3%; ATXN2 expr inh: 16µM*; ATXN viability: inconclusive

Results for CCc1nc(N2CCN(C(=O)c3ccco3)CC2)c2oc3ccccc3c2n1 ?
PINK1 modulator: inconclusive; ATXN2 expr inh: inconclusive; IL1B secr inh: -27; ATXN viability: inconclusive; MCF10A rereplic: inconclusive; SW480 rereplic: 12µM*

How did COc1cccc(CN2CCC(c3nnc(SCC4CCCO4)n3C)CC2)c1O (stereo unspecified) do in these assays?
PINK1 modulator: 0%; ATXN viability: inactive

How did CCOC(=O)c1c(C)[nH]c(/C(C)=N/O)c1C do in these assays?
PINK1 modulator: 1%; ATXN2 expr inh: 0%; IL1B secr inh: -5; ATXN viability: inactive; MCF10A rereplic: inconclusive; SW480 rereplic: 9%

What do the screens show for `CCN(CC)CCN(C(=O)c1ccc2c(c1)CCCC2)c1nc2ccc(F)cc2s1`?
PINK1 modulator: inconclusive; ATXN2 expr inh: -3%; IL1B secr inh: inconclusive; ATXN viability: inactive; MCF10A rereplic: 8%; SW480 rereplic: -7%

What do the screens show for `CCN1CCN(c2cc(C)c3cc(NC(=S)N4CCOCC4)ccc3n2)CC1`?
PINK1 modulator: 5%; IL1B secr inh: -11; ATXN viability: inactive; MCF10A rereplic: inconclusive; SW480 rereplic: 16µM*

Results for CN(CC(=O)Nc1ccc(Cl)c(C(F)(F)F)c1)C(=O)Cc1cccs1 ?
PINK1 modulator: 0%; ATXN2 expr inh: -17%; IL1B secr inh: inconclusive; ATXN viability: inactive; MCF10A rereplic: 4%; SW480 rereplic: 1%

What do the screens show for `S=c1[nH]nc(C2CC2c2ccc(Cl)cc2)n1-c1ccc(Cl)cc1` (stereo unspecified)?
PINK1 modulator: 0%; ATXN2 expr inh: 5%; IL1B secr inh: -102*; ATXN viability: inactive; MCF10A rereplic: inconclusive; SW480 rereplic: inconclusive

What do the screens show for `COc1cc(C2C3=C(COC3=O)OC(C)(C)Oc3cc4c(cc32)OCO4)cc(OC)c1OC` (stereo unspecified)?
PINK1 modulator: 1%; ATXN2 expr inh: -1%; IL1B secr inh: 16; ATXN viability: inconclusive; MCF10A rereplic: 1.2µM*; SW480 rereplic: 1.2µM*

How did NC(=O)CSc1nnc(-c2cccs2)n1Cc1ccco1 do in these assays?
PINK1 modulator: 0%; ATXN2 expr inh: 0%; IL1B secr inh: 3; ATXN viability: inconclusive; MCF10A rereplic: 0%; SW480 rereplic: -27%

What do the screens show for `CCOc1ccc(N(C(=O)/C=C/C(=O)Nc2cc(C)on2)C(C(=O)NC2CCCC2)c2ccccc2C)cc1` (stereo unspecified)?
PINK1 modulator: 2%; ATXN2 expr inh: -9%; IL1B secr inh: -24; ATXN viability: inconclusive; MCF10A rereplic: -1%; SW480 rereplic: -4%

What do the screens show for `N#CC1=C(N)NC(SCc2ccccc2)=C(C#N)C12CCCC2`?
PINK1 modulator: -2%; ATXN2 expr inh: -11%; IL1B secr inh: 2; ATXN viability: inactive; MCF10A rereplic: 18µM*; SW480 rereplic: inconclusive
